{"source": "PubChem BioAssay AID1239", "about": "(SRMLSC, 2008)", "note": "Out of some 190,000 compounds screened, about 3,100 (1.6%) were called active. Only a selection was taken, and actives are over-represented in it overall. A number with no mark means an inactive call. No stated cut-off is given here; in the data, active means fold change above about 3.3; inconclusive means no clear call, values can overlap the other calls; inactive means below that.", "data": [{"assay": "activators of NF-kB expression in neurons, primary screen, cell-based, HTS (AID 1239)", "details": "human neuronal cells, NF-kB reporter expression; at 12.5 µM; stronger effect = higher value", "values": [{"compound": "COCCNC(=O)/C(C#N)=C/c1nc(N(C)C)n(-c2ccc(F)cc2)c1Cl", "fold change": 1.11}, {"compound": "Nc1ccc(-c2nnc(-c3ccc(-c4ccccc4)cc3)o2)cc1", "fold change": 1.31}, {"compound": "Cc1ccnc(N2CCCC(C(=O)Nc3cc(F)ccc3C)C2)n1", "note": "(stereo not drawn)", "fold change": 1.14}, {"compound": "COc1cccc(NC(=O)CS(=O)(=O)c2cn(CC(=O)N3CCOCC3)c3ccccc23)c1", "fold change": 0.88}, {"compound": "COC(=O)COc1ccc(C2NC(=O)NC(C)=C2C(=O)NCc2ccccc2)cc1OC", "note": "(stereo not drawn)", "fold change": 1.01}, {"compound": "Cc1c(Br)ccc(NC(=O)COc2ccccc2C(N)=O)c1C", "fold change": 1.08}, {"compound": "Cc1cccc(-n2c(O)c(C=Nc3ccccc3N)c(=O)[nH]c2=O)c1", "fold change": "4.16 (active)"}, {"compound": "Cn1c(=N)n(CC(O)c2cccs2)c2ccccc21", "note": "(stereo not drawn)", "fold change": 1.08}, {"compound": "C=CCN(Cc1nc(-c2cc(OC)c3c(c2)OCO3)oc1C)C1CCS(=O)(=O)C1", "note": "(stereo not drawn)", "fold change": 1.14}, {"compound": "CC(C)C(=O)Nc1ccc2c(c1)oc1ccccc12", "fold change": "4.71 (active)"}, {"compound": "Cc1ccccc1NCC(=O)N/N=C\\c1ccc([N+](=O)[O-])s1", "fold change": 0.63}, {"compound": "CN(C)C(CNC(=O)c1cccc(C#N)c1)c1ccco1", "note": "(stereo not drawn)", "fold change": 1.15}, {"compound": "COC(=O)CCNC(=O)c1ccc2[nH]c(C)c(C)c2c1", "fold change": 0.99}, {"compound": "O=C(O)c1ccc(NC(=O)c2cn(-c3ccccc3)nc2-c2ccc(Cl)cc2)cc1", "fold change": 1.11}, {"compound": "COc1cc(SC)ccc1C(=O)NCCOc1ccccc1Cl", "fold change": "5.99 (active)"}, {"compound": "COC(=O)c1sc2[nH]c(=S)n(N)c(=O)c2c1C", "fold change": 1.19}, {"compound": "COc1ccc(-c2csc(NC(=O)CCCc3cccs3)n2)cc1", "fold change": 0.87}, {"compound": "CN1CCN(C(c2cc3cc4c(cc3[nH]c2=O)OCCO4)c2nnnn2C2CCCC2)CC1", "note": "(stereo not drawn)", "fold change": 1.27}, {"compound": "O=C(/C=C/c1ccc2c(c1)OCO2)NCc1ccc(F)cc1", "fold change": 1.46}, {"compound": "CCOC(=O)CCCNC(=O)COC(=O)/C=C/c1ccc2c(c1)OCO2", "fold change": 1.06}, {"compound": "CCCCCCOc1ccc(OC(=O)c2cccnc2)cc1", "fold change": "5.55 (active)"}, {"compound": "O=c1[nH]n2c(-c3ccccc3)nc(O)c2c2ccccc12", "fold change": 1.02}, {"compound": "OCCNCc1cccc(OCc2ccccc2Cl)c1", "fold change": 0.98}, {"compound": "COc1ccc(/C=C/CN2CCCC(C(=O)c3cc(F)ccc3F)C2)cc1", "note": "(stereo not drawn)", "fold change": 1.06}, {"compound": "CCCC1(C(=O)OC)NC(c2ccco2)C2C(=O)N(C)C(=O)C21", "note": "(stereo not drawn)", "fold change": 1}, {"compound": "O=C1CN(C(=O)CN2C(=O)NC3(CCCCC3)C2=O)c2ccccc2N1", "fold change": 1.43}, {"compound": "O=C(Nc1cc2ccccc2oc1=O)C1CCCCC1", "fold change": "4.4 (active)"}, {"compound": "O=C(CN(c1cccc(Cl)c1)S(=O)(=O)c1ccccc1)NN=C1CCCC1", "fold change": 1.17}]}]}
